This is a sample that favours compounds with a hit; in the whole collection about 2.2% have one here.
Ba/F3 V617F tox: reduce viability of Ba/F3 cells dependent on JAK2V617F; Ba/F3 EpoR-JAK2V617F viability, ATP luminescence; inhibition, % at 5.6 µM; hit rate 1.1% among 220,000;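 active = inhibition above the campaign mean plus 3 SD over all tested compounds, cut at about 24% in these data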;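 also: cytokine-independent growth of Ba/F3 cells driven by EpoR plus mutant JAK2; 0% = DMSO-treated cells and 100% = JAK inhibitor I control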
APP transl inh: APP translation inhibition; SH-SY5Y APP 5'UTR-luciferase reporter, luminescence; hit rate 0.82% among 190,000; AID 1285; inhibition, % at 2 µM;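 active = inhibition above a set limit, derived from the sample mean plus 3 SD, cut at about 45% in these data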
IEC-6 tox: kills IEC-6 intestinal cells in KLF5 counter-screen | IEC-6 cytotoxicity, luminescence viability | hit rate 0.78% among 290,000 | AID 1825 | inhibition, % at 5 µM; in the data active = inhibition above about 22%;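 also: 0% = plate median of test compound wells and 100% = cytotoxic reference compound wells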
BaF3 tox: counter-screen for JAK2V617F inhibitors: parental Ba/F3 viability inhibitors; CellTiter-Glo ATP luminescence; inhibition, % at 5.6 µM; hit rate 1.1% among 220,000; AID 1486;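 active = inhibition above a per-campaign cutoff, the mean inhibition of all tested compounds plus 3 SD, cut at about 27% in these data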;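 also: 0% = DMSO wells and 100% = JAK Inhibitor I control wells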
aSyn UTR inh: 5' untranslated region of α-synuclein, MLPCN primary screen; alpha-synuclein 5'UTR reporter, inhibitor activity; inhibition, % (tested at 7.5 µM); hit rate 0.82% among 300,000; in the data active = inhibition above about 60%;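 also: H4 neuroglioblastoma cells stably carrying SNCA 5'UTR luciferase fusion; 0% = DMSO wells and 100% = positive control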
KLF5 inh: suppresses KLF5 promoter-driven expression | inhibition, % at 5 µM | DLD-1 KLF5 promoter-luciferase reporter, luminescence | hit rate 0.23% among 290,000;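 active = inhibition above a per-plate limit of that plate's mean compound inhibition plus 3 SD, cut at about 60% in these data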;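 also: 0% = DMSO wells and 100% = LY294002 at 200 µM; higher means less KLF5 promoter-driven luciferase light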
Active calls of the source: *; . = no result shown.

SMILES	Ba/F3 V617F tox	APP transl inh	IEC-6 tox	BaF3 tox	aSyn UTR inh	KLF5 inh
Cc1cc(C(=O)N/N=C2\CCCc3ccccc32)c(C)o1	0	68*	8	7	-126	-18
COc1ccccc1N1CCN(C(=O)c2ccc(NC(C)=O)cc2)CC1	4	-3	6	9	1	7
CCOc1ccc(-n2c(C)cc(C(=O)CCl)c2C)cc1	0	27	-1	0	111*	-18
O=C1c2cccc3c([N+](=O)[O-])ccc(c23)C(=O)N1Cc1cccnc1	42*	82*	6	37*	-5	-13
COc1cccc(-c2cc(C(=O)N3CCOCC3)no2)c1	.	.	-2	.	-41	-112
Cc1ccc(-c2cc(=O)c3cc(C)ccc3[nH]2)cc1	2	-115	8	7	-36	-51
COc1ccc(C(=S)N2CCN(c3cccc(Cl)c3)CC2)c(OC)c1	71*	84*	54*	41*	43	40
CC(C)(C)Nc1nc(N2CCCC2)nc(N2CCCC2)n1	-2	6	1	1	68*	-22
COc1ccc(-n2c(-c3ccc(Br)cc3)c[n+]3c2CCc2ccccc2-3)cc1	88*	-2	15	78*	-91	-8
Cc1cccc(N2C(N)=NC(N)=NC23CCCCC3)c1	61*	6	-6	61*	-5	-4
Cc1ccc(Nc2c(-c3ccccn3)nc3cccc(C)n23)cc1	3	68*	10	5	14	22
CCN(C(=O)CC(C)C)c1nnc(Cn2nnc3ccccc32)s1	-3	4	-4	11	17	-17
CCN(CC)S(=O)(=O)c1ccc(N2CCOCC2)c(NC(=O)c2cc(-c3ccccn3)nc3ccccc23)c1	-2	39	-1	10	88*	10
N#Cc1cc(N)c(Nc2ccccc2)cc1C#N	15	-5	16	37*	33	17
COc1ccc(F)cc1S(=O)(=O)Nc1cc2c3c(c1)CC(=O)N3CCC2	.	.	.	.	-2	.
Cc1ccnc(N2C(=O)c3cccc4c([N+](=O)[O-])ccc(c34)C2=O)c1	6	37	-4	36*	-1	-15
Cc1nc2cc3ccccc3cc2n1C	7	-1	0	15	-8	-9
CCN(CCn1cccn1)Cc1c(C(=O)N2CCCCCCC2)nc2ccc(Cl)cn12	1	3	-3	5	-3	-6
CC(C)(C)c1ccc(Cn2c(=N)n(CC(O)c3ccco3)c3ccccc32)cc1 (stereo not given)	23	9	-3	17	101*	-45
CC(=O)c1cc(-c2ccccc2)n(CCC(=O)NC2CCCCC2)c1C	0	-14	3	6	18	-11
Cc1ccc(C2(C)NC(=O)N(CC(=O)Nc3nc(-c4ccccn4)cs3)C2=O)cc1 (stereo not given)	.	.	.	.	80*	.
O=C(Nc1nc(-c2ccccc2)cs1)Nc1ccc(F)cc1F	-1	-11	-1	4	-63	-33
COc1ccc(N2C(=O)c3ccccc3NC2c2ccccc2O)cc1 (stereo not given)	.	.	7	.	-47	-102
COc1ccc(Nc2oc(COc3ccccc3F)nc2C#N)cc1	-1	-1	4	3	38	-20
N=C(N=C(N)N)N1CCc2ccccc21	-1	-1	-2	11	2	-15
SMILES	Ba/F3 V617F tox	APP transl inh	IEC-6 tox	BaF3 tox	aSyn UTR inh	KLF5 inh
Cc1nn(-c2ccccc2)c(Cl)c1C(=O)NCC(C)C	-5	77*	-5	-1	-12	-41
COc1cccc(/C=N/NC(=O)C(=O)Nc2ccccc2OC(F)(F)C(F)F)c1O	-3	33	2	0	71*	13
Cc1ccc(NC2=C/C(=N\S(=O)(=O)c3cccs3)c3ccccc3C2=O)c(C)c1	56*	-105	8	33*	118*	-81
CN1Cc2c(N3CCOCC3)nc3sc(C#N)c(N)c3c2CC1(C)C	-1	.	0	-1	-16	-7
CN1CCN(c2ccc(NC(=O)N3CCc4ccccc43)cc2)CC1	.	.	-5	.	70*	38
Cc1ccc(CC(=O)Nc2nccs2)cc1C	.	.	4	.	-35	-10
COc1ccc(/C=C2\CCc3ccccc3C2=O)cc1CN1CCOCC1	0	.	-9	-2	62*	-29
CC(C)c1ccc(CN2CCN(C(=O)CCl)CC2)cc1	46*	-2	6	0	.	-5
S=C(Nc1cccnc1)Nc1cccc2cnccc12	7	-1	4	11	66*	-3
C=CC(=O)N=c1sc2ccccc2n1-c1ccccc1	3	39	13	2	70*	-14
COc1cccc(/C=N/NC(=O)c2ccc(=O)[nH]n2)c1O	0	.	2	0	-7	-6
CCCc1nnc(SCC(=O)Nc2cccc(Cl)c2Cl)o1	.	.	5	.	-42	-22
CN(C(=O)COC(=O)c1cccc(S(=O)(=O)N2CCOCC2)c1)C1CCS(=O)(=O)C1 (stereo not given)	.	.	.	.	-5	.
OCC[C@@H]1C[C@@H](O)[C@H](O)[C@@]2(CCCc3ccccc3O2)O1	.	.	2	.	-3	-9
CCc1cccc(CC)c1NC(=O)/C(C#N)=C/c1ccccc1C(F)(F)F	-1	-9	-1	7	12	2
CNC(=O)COC(=O)c1ccccc1C(=O)c1ccc(Cl)c([N+](=O)[O-])c1	4	54*	-2	4	-19	-4
CCOc1ccc(OCc2cccc(C(=O)N3CCCCCC3)c2)cc1	0	-113	0	11	76*	-61
O=C(CSc1nnc(Cn2nnc3ccccc32)o1)N(Cc1ccc(F)cc1)c1ccccc1	9	4	8	41*	-11	-14
COc1ccccc1NC(=O)c1ccc2nc(C)c(C)nc2c1	.	.	-6	.	-37	-37
O=C(O)c1ccccc1C(=O)c1ccc(-c2ccccc2)cc1	.	.	-3	.	-5	-77
O=C(O)c1ccccc1N/N=C/c1c(Sc2nnnn2-c2ccccc2)nc2ccccn2c1=O	5	.	4	-4	2	0
O=c1cc(O)nc(SCc2ccccc2)n1-c1ccc(F)cc1	4	-14	-6	31*	23	-25
O=C(Nc1ccc2c(c1)OCCO2)NC1(C(F)(F)F)Oc2ccccc2O1	9	1	-4	7	62*	-31
Cc1ccccc1-c1nc(CN2CCC(C(=O)NCCCN3CCCC3)CC2)c(C)o1	2	-1	0	8	-33	19
COc1ccc(-c2oc3cccnc3c2C#CC2(O)CCCCC2)cc1	.	.	5	.	8	-35
CC(=O)N1CCc2c(sc(NC(=O)c3ccc(S(=O)(=O)N(C)C)cc3)c2C#N)C1	-2	4	-5	4	5	-25
CC(C)CCNC(=O)C1CCC(CNS(=O)(=O)c2cccc3nsnc23)CC1 (stereo not given)	.	.	8	.	-50	-14
CC1=CC(=O)C(C(C)C)=C/C1=C(\c1cc(C(C)C)c(OP(=O)(O)O)cc1C)c1ccccc1C(=O)O	.	.	22	.	35	34
O=C(O)c1ccccc1Nc1ccc2nonc2c1[N+](=O)[O-]	.	.	2	.	3	3
Cn1c(=O)[nH]c2cc3ccccc3cc21	0	7	0	7	62*	-5
